Hit rate of the full screen: of about 5,500 compounds, about 2,000 (36%) were called active. Not shown: some 18% with an inconclusive outcome. Cut-off read from the data, not from the text of the source: active = normalized growth mostly below about 0.91 (no sharp cut-off); inconclusive = no clear call, values can overlap the other calls; inactive = mostly above about 0.92. Some of the results follow.
Assay: chemical genetic growth profiling, strain panel (AID 1159580);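 note: tested at 20 µM; growth read once vehicle control cultures reached saturation at 30 °C; 1 = growth at the plate median or of vehicle wells; lower values mean less growth of the strain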
Settings: growth OD

Measured: normalized growth

COc1ccc2c(C)cc(=O)oc2c1
inactive: S. cerevisiae deletion strains, locus YJL187C, strain SWE1 (second series), hits give low values 1.02 | S. cerevisiae deletion strains, locus YJL187C, strain SWE1, hits give low values 0.997 | S. cerevisiae deletion strains, locus YJR066W, strain TOR1, hits give low values 0.933 | S. cerevisiae deletion strains, locus YKL009W, strain mrt4, hits give low values 1.02 | S. cerevisiae deletion strains, locus YKL068W, hits give low values 1.03 | S. cerevisiae deletion strains, locus YKL085W, strain MDH1 (second series), hits give low values 1.01 | S. cerevisiae deletion strains, locus YKL085W, strain MDH1, hits give low values 1.01 | S. cerevisiae deletion strains, locus YKL160W, strain elf1, hits give low values 1 | S. cerevisiae deletion strains, locus YKL190W, strain CNB1, hits give low values 1 | S. cerevisiae deletion strains, locus YKR001C, strain vps1, hits give low values 1.03 | S. cerevisiae deletion strains, locus YKR026C, strain gcn3, hits give low values 0.991 | S. cerevisiae deletion strains, locus YKR091W, strain srl3, hits give low values 0.987 | S. cerevisiae deletion strains, locus YLL001W, strain dnm1, hits give low values 0.986 | S. cerevisiae deletion strains, locus YLL026W, hits give low values 1 | S. cerevisiae deletion strains, locus YLL041C, strain sdh2, hits give low values 0.993 | S. cerevisiae deletion strains, locus YLR027C, strain aat2, hits give low values 0.991 | S. cerevisiae deletion strains, locus YLR039C, strain RIC1, hits give low values 1.01 | S. cerevisiae deletion strains, locus YLR058C, strain SHM2, hits give low values 1.01 | S. cerevisiae deletion strains, locus YLR102C, strain apc9, hits give low values 1.04 | S. cerevisiae deletion strains, locus YLR113W, strain HOG1, hits give low values 0.998 | S. cerevisiae deletion strains, locus YLR221C, strain rsa3, hits give low values 0.993 | S. cerevisiae deletion strains, locus YLR258W, strain gsy2, hits give low values 0.972 | S. cerevisiae deletion strains, locus YLR262C, strain YPT6 (second series), hits give low values 0.964 | S. cerevisiae deletion strains, locus YLR268W, strain sec22, hits give low values 1.03 | S. cerevisiae deletion strains, locus YLR320W, strain mms22, hits give low values 1 | S. cerevisiae deletion strains, locus YLR330W, strain CHS5, hits give low values 1.01 | S. cerevisiae deletion strains, locus YLR342W, strain FKS1, hits give low values 0.989 | S. cerevisiae deletion strains, locus YLR357W, strain rsc2, hits give low values 0.966 | S. cerevisiae deletion strains, locus YLR370C, strain arc18, hits give low values 0.997 | S. cerevisiae deletion strains, locus YLR371W, strain rom2, hits give low values 0.998 | S. cerevisiae deletion strains, locus YLR384C, strain iki3, hits give low values 0.996 | S. cerevisiae deletion strains, locus YLR418C, strain cdc73, hits give low values 1.03 | S. cerevisiae deletion strains, locus YML016C, strain PPZ1, hits give low values 1.02 | S. cerevisiae deletion strains, locus YML032C, strain rad52, hits give low values 1.01 | S. cerevisiae deletion strains, locus YML120C, strain ndi1, hits give low values 1.02 | S. cerevisiae deletion strains, locus YML124C, strain tub3, hits give low values 1.02 | S. cerevisiae deletion strains, locus YMR058W, strain fet3, hits give low values 0.987 | S. cerevisiae deletion strains, locus YMR078C, strain ctf18, hits give low values 1.03 | S. cerevisiae deletion strains, locus YMR125W, strain sto1, hits give low values 0.982 | S. cerevisiae deletion strains, locus YMR129W, hits give low values 1.01 | S. cerevisiae deletion strains, locus YMR205C, strain PFK2, hits give low values 0.988 | S. cerevisiae deletion strains, locus YMR223W, strain ubp8, hits give low values 1.02 | S. cerevisiae deletion strains, locus YMR231W, strain pep5, hits give low values 0.988 | S. cerevisiae deletion strains, locus YMR307W, strain GAS1, hits give low values 0.994 | S. cerevisiae deletion strains, locus YNL067W, strain RPL9B, hits give low values 1.01 | S. cerevisiae deletion strains, locus YNL071W, strain lat1, hits give low values 0.976 | S. cerevisiae deletion strains, locus YNL183C, strain NPR1, hits give low values 0.933 | S. cerevisiae deletion strains, locus YNL209W, strain ssb2, hits give low values 1 | S. cerevisiae deletion strains, locus YNL233W, strain BNI4, hits give low values 1.02 | S. cerevisiae deletion strains, locus YNL248C, strain rpa49, hits give low values 0.923 | S. cerevisiae deletion strains, locus YNL250W, strain rad50, hits give low values 1.04 | S. cerevisiae deletion strains, locus YNL271C, strain bni1, hits give low values 1.03 | S. cerevisiae deletion strains, locus YNL298W, strain CLA4, hits give low values 1.01 | S. cerevisiae deletion strains, locus YNL307C, strain MCK1, hits give low values 1.04 | S. cerevisiae deletion strains, locus YNL322C, strain KRE1 (second series), hits give low values 1 | S. cerevisiae deletion strains, locus YNL322C, strain KRE1, hits give low values 1.01 | S. cerevisiae deletion strains, locus YNR049C, strain mso1, hits give low values 0.969 | S. cerevisiae deletion strains, locus YNR052C, strain pop2, hits give low values 1.02 | S. cerevisiae deletion strains, locus YOL012C, strain htz1 0.756 | S. cerevisiae deletion strains, locus YOL147C, strain pex11, hits give low values 1.03 | S. cerevisiae deletion strains, locus YOR001W, strain rrp6, hits give low values 0.97 | S. cerevisiae deletion strains, locus YOR061W, strain CKA2, hits give low values 1.01 | S. cerevisiae deletion strains, locus YOR069W, strain VPS5, hits give low values 1.01 | S. cerevisiae deletion strains, locus YOR070C, strain gyp1, hits give low values 1 | S. cerevisiae deletion strains, locus YOR080W, strain dia2, hits give low values 0.99 | S. cerevisiae deletion strains, locus YOR083W, strain WHI5, hits give low values 0.987 | S. cerevisiae deletion strains, locus YOR106W, strain vam3, hits give low values 0.959 | S. cerevisiae deletion strains, locus YOR136W, strain idh2, hits give low values 1.03 | S. cerevisiae deletion strains, locus YOR144C, strain elg1, hits give low values 1.02 | S. cerevisiae deletion strains, locus YOR184W, strain ser1, hits give low values 1.02 | S. cerevisiae deletion strains, locus YOR231W, strain MKK1, hits give low values 0.954 | S. cerevisiae deletion strains, locus YOR265W, strain rbl2, hits give low values 0.996 | S. cerevisiae deletion strains, locus YOR270C, strain vph1, hits give low values 0.803 | S. cerevisiae deletion strains, locus YOR290C, strain snf2, hits give low values 1 | S. cerevisiae deletion strains, locus YOR316C, strain cot1, hits give low values 1.02 | S. cerevisiae deletion strains, locus YPL051W, strain arl3, hits give low values 1.01 | S. cerevisiae deletion strains, locus YPL078C, strain atp4, hits give low values 0.994 | S. cerevisiae deletion strains, locus YPL106C, strain sse1, hits give low values 0.943 | S. cerevisiae deletion strains, locus YPL240C, strain hsp82, hits give low values 1.01 | S. cerevisiae deletion strains, locus YPL256C, strain CLN2, hits give low values 1.01 | S. cerevisiae deletion strains, locus YPR119W, strain clb2, hits give low values 1.02 | S. cerevisiae deletion strains, locus YPR141C, strain kar3, hits give low values 1.02 | S. cerevisiae deletion strains, locus YPR163C, strain tif3, hits give low values 1.03 | S. cerevisiae deletion strains, locus YPR167C, strain met16, hits give low values 1.02 | S. cerevisiae deletion strains, strain wtn01, hits give low values 1.01 | S. cerevisiae strains, strain wild type, hits give low values 1.01

— PubChem BioAssay AID1159580 (chemical genetic matrix, 2015)
